Experimental data published in PubChem BioAssay (NCATS).
Values without a mark were called inactive. Results filed as inconclusive are left out. Active and inactive are the calls of the source. Unless noted, the call rests on the fitted dose curve; in most records, active means well fitted curve in either direction with a large enough effect (not every such curve was filed as active); inconclusive means small, poorly fitted or top-dose-only effect, or another doubt; inactive means flat fitted curve, though single readings scatter. Residues, ends and D or L forms follow the SMILES beside them.

Legend:
[1] = target: Lysosomal acid glucosylceramidase (Homo sapiens) (UniProt P04062); test: Glucocerebrosidase-p2 (AID 348; in the data active means potency below about 10 µM; further: potency means the concentration at half of the fitted maximal effect); conditions: purified GBA, blue fluorogenic substrate, 40 min
Lysosomal acid glucosylceramidase (Homo sapiens), sequence (P04062 whole entry, looked up): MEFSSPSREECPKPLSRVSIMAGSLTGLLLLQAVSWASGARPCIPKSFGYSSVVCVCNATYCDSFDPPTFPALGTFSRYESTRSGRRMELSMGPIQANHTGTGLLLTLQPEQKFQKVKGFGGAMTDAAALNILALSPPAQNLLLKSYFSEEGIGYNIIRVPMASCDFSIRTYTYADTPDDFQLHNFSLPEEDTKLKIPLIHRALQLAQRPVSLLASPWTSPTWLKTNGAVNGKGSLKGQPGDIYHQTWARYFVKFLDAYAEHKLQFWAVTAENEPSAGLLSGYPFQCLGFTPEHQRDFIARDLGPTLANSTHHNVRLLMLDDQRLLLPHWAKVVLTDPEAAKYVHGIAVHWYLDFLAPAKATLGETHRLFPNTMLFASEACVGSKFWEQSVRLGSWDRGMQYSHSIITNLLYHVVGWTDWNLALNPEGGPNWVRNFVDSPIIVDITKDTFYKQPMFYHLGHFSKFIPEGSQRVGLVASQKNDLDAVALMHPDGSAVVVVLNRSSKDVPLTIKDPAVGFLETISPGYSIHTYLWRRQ
Outline: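 Normal human glucocerebrosidase (0.2 nM) with blue fluorogenic substrate (80 uM final) in citrate/phosphate pH 5.9 with 10mM sodium taurocholate, 0.01% tween-20; 40 min RT, NaOH/glycine stop; fluorescence Ex 365/Em 440; AC50 from a titration from 0.6 nM upwards.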

[2] = AP1 Signaling Pathway (AID 357); conditions: ME-180 AP-1-bla reporter, EGF-induced, beta-lactamase ratio, 5 h; at 7.69 µM (top of the series) unless noted;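 further: ME-180 reporter cells stimulated with EGF at its EC50 level; on the % scale 0 is the no-effect control and ±100 the full control effect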
Outline: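 Titration-series screen for positive or negative modulators of EC50 EGF-induced signaling in ME-180 cells carrying an AP-1-driven beta-lactamase reporter. After 5 hours at 37 degrees Celsius, CCF4 460nm/530nm emission ratio gave %Activity; AC50 values derived.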

[3] = target: Cytochrome P450 1A2 (Homo sapiens) (UniProt P05177); test: p450-cyp1a2 (AID 410; calls by dose curve; further: potency means the concentration at half of the fitted maximal effect;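 on activity change, negative = inhibition: -100% = full effect of reference inhibitor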); conditions: recombinant CYP1A2, luciferin-ME demethylation, luminescence; series mostly up to 11.4 µM
Cytochrome P450 1A2 (Homo sapiens), sequence (P05177 whole entry, looked up): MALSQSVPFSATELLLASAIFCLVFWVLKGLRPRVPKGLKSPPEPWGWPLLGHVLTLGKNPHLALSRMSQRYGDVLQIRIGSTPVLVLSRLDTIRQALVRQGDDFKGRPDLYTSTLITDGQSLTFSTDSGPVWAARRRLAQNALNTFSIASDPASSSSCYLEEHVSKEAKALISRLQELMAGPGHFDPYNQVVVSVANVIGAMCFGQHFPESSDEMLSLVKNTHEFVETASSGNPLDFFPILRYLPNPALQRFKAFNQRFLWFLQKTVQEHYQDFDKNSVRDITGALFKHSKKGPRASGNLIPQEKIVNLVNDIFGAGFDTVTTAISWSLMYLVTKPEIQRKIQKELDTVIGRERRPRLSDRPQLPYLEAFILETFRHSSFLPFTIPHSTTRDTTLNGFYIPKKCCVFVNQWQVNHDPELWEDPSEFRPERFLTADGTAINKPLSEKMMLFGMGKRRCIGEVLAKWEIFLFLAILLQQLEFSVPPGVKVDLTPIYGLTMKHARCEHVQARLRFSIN
Outline: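 Luminescent demethylation readout: Luciferin-ME (100uM, equal to Km) turned over by 20nM CYP1A2 for 60 min at room temperature after NADPH regeneration addition, following 10 min compound preincubation. Normalization used 57 uM furafylline as full inhibition.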

[4] = NFAT Signaling Pathway (AID 444); conditions: Jurkat NFAT-bla M1, carbachol, beta-lactamase ratio, 5 h; at 7.69 µM (top of the series) unless noted;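 further: carbachol stimulus at about its EC50 of 1 µM final; on the % scale 0 is the no-effect control and ±100 the full control effect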
Outline: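 Jurkat cells with NFAT-driven β-lactamase reporter and co-expressed M1 receptor, stimulated with carbachol (final 1 uM, ~EC50), compound titration, 5 h at 37 °C. CCF4 loaded 1 h at RT; 460/530 nm ratio gave %activity and AC50.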

[5] = Stat Signaling Pathway (AID 446); conditions: ME-180 (cervical carcinoma) SIE beta-lactamase reporter, IL-6 stimulated, 5 h; at 7.69 µM (top of the series) unless noted;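 further: ME-180 cervical cancer cells given 40 pM IL-6 alongside compound; SIE-controlled beta-lactamase reporter measured as 460/530 nm FRET emission ratio; on the % scale 0 is the no-effect control and ±100 the full control effect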
Outline: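 FRET read-out (405 nm excitation, 460/530 nm emission) of a beta-lactamase reporter under a STAT-inducible element in ME-180 cervical carcinoma cells. Cells with compound receive 40 pM IL-6 for 5 h. Values are normalised to AC90 stimulation and AC90 JAK-inhibitor controls.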

[6] = target: Glucocorticoid receptor (Homo sapiens) (UniProt P04150); test: GR-GFP Redistribution (AID 450;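 active means compounds whose dose series gives a full or clear partial fitted curve of increased nuclear translocation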; further: potency means the concentration at half of the fitted maximal effect); conditions: U2OS GR-GFP nuclear translocation, laser cytometry, 2 h
Glucocorticoid receptor (Homo sapiens), sequence (P04150 whole entry, looked up, the tested form may be a part): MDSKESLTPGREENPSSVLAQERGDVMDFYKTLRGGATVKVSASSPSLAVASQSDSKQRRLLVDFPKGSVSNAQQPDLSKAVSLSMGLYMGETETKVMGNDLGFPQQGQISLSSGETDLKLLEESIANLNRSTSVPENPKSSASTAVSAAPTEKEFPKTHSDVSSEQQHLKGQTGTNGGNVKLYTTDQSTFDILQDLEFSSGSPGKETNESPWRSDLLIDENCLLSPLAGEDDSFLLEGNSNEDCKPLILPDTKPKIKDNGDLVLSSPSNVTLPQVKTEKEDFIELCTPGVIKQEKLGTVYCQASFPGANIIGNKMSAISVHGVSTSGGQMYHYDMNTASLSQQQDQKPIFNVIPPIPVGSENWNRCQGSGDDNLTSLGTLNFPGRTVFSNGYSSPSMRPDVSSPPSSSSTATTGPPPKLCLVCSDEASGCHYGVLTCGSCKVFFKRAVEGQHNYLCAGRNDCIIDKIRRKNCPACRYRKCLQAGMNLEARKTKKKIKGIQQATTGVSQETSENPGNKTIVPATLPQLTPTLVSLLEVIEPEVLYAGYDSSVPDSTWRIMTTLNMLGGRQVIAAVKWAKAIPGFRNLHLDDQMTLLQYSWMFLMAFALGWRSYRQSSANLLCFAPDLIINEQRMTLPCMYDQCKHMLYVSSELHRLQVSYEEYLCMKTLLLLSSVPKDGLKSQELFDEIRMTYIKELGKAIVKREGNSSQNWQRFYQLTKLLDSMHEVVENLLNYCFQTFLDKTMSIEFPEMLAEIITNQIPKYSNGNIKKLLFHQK

[7] = target: Glucocorticoid receptor (Homo sapiens) (UniProt P04150); test: GR-EFC Redistribution (AID 451; calls by dose curve; further: potency means the concentration at half of the fitted maximal effect); conditions: CHO-K1 GR-EFC translocation, beta-gal luminescence, 2 h
Outline: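 CHO-K1 cells expressing nuclear EA and GR-ED fragments of b-gal; compounds titrated up to 46 uM final, 2 h at 37 C. GR nuclear translocation read as complemented b-gal luminescence after 1 h RT detection.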

[8] = target: Mitogen-activated protein kinase 10 (Mus musculus) (UniProt Q61831); test: JNK3 AlphaScreen Assay (AID 530); conditions: JNK3 lysate, c-Jun phosphorylation; series mostly up to 11.4 µM;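 further: kinase came from lysate of stimulated human HepG2 cells; signal reports phosphorylation of biotinylated GST-cJun 1-79 at Ser73 with 10 µM ATP; on the % scale 0 is the no-effect control and ±100 the full control effect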
Outline: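 Activity was read by AlphaScreen after JNK3-containing HepG2 lysate (cytokine pre-activated) phosphorylated biotinylated GST-cJun with 10 uM ATP at room temperature. Phospho-Ser73 cJun antibody with Protein-A acceptor beads provided detection.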

[9] = target: 3',5'-cyclic-AMP phosphodiesterase 4B (Homo sapiens) (UniProt Q07343); test: qHTS Assay for Inhibitors of PDE-IV (AID 607; active means well fitted activation curve with a large enough effect in the main read-out, with a control signal flat, not every such curve was filed as active; further: % of control where 0% means no effect); conditions: HEK293 ACTOne CNG channel cells, membrane potential fluorescence; series mostly up to 22.9 µM
3',5'-cyclic-AMP phosphodiesterase 4B (Homo sapiens), sequence (Q07343 whole entry, looked up): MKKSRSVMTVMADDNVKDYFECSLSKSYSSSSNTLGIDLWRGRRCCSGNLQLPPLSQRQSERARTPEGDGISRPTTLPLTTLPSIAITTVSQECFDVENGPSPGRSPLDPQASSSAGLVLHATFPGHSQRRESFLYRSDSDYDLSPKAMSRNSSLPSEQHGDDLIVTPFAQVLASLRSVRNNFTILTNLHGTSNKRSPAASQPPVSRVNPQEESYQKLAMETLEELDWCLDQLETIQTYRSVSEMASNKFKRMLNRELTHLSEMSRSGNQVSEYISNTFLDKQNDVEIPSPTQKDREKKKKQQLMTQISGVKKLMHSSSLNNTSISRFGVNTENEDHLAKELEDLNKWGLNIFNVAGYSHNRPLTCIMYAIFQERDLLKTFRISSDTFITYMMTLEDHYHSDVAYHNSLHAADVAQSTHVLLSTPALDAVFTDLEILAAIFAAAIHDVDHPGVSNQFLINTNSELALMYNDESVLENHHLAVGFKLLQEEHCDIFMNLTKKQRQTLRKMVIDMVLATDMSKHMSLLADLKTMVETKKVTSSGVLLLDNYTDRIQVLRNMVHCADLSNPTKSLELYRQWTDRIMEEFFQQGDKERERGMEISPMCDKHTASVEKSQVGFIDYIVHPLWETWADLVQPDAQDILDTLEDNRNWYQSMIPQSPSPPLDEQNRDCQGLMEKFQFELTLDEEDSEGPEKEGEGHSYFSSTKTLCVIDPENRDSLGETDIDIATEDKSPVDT
Outline: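 Cell-based read-out of cAMP via a modified cyclic nucleotide-gated channel and membrane potential dye (535/590 nm) in HEK293 cells expressing PDE4 endogenously. Compounds tested up to 22.9 uM final; 100 uM RO 20-1724 reference.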

SMILES | Potency [1] | activity change, negative = inhibition [2] | Potency [3] | activity change, negative = inhibition [4] | activity, negative = inhibition [5] | Potency [6] | Potency [7] | Potency [8] | Potency [9] | activity change, negative = inhibition [3]
CN1CCCN(C)C1c1cc([N+](=O)[O-])ccc1O | > 11.4 µM | 7.56% | inactive | -23.2% | -0.988% | > 46 µM | > 9.22 µM | inactive | inactive | –
Nc1nccc(Nc2ccc(S(N)(=O)=O)cc2)n1 | > 11.4 µM | 2.96% | inactive | -13.6% | -5% | > 46 µM | > 9.22 µM | inactive | inactive | –
Cc1ccc(S(=O)(=O)Oc2cc(N)c3c(n2)CCC3)cc1 | > 11.4 µM | 11.1% | – | 9.71% | -5.99% | > 46 µM | > 9.22 µM | inactive | inactive | -19.4% [at 2.29 µM]
Cc1ccc(S(=O)(=O)NC(=O)Nc2ncn[nH]2)cc1 | > 11.4 µM | 3.19% | – | 13% | 0.243% | > 46 µM | > 9.22 µM | inactive | inactive | -21.5% [at 2.29 µM]
Oc1c(Cl)cc(CN(Cc2cc(Cl)c(O)c(Cl)c2)C2CCCCC2)cc1Cl | > 11.4 µM | 4.05% | – | 1.82% | -25.8% | > 46 µM | > 9.22 µM | inactive | inactive | 11.3% [at 2.29 µM]
COc1ccc2c3c([nH]c2c1)[C@H]1C[C@@H]2[C@@H](C[C@@H](O)[C@H](OC)[C@H]2C(=O)O)CN1CC3 | > 11.4 µM | -5.49% | inactive | 0.887% | -7.32% | > 46 µM | > 9.22 µM | inactive | inactive | –
Fc1cccc(CSc2ncnc3c2ncn3[C@H]2CCCS2)c1 | > 11.4 µM | -5.08% | 0.501 µM (active) | -2.58% | 3.04% | > 46 µM | > 9.22 µM | inactive | inactive | –
c1c[nH]c(CN2CCN(Cc3ncc[nH]3)CC2)n1 | > 11.4 µM | 4.41% | inactive | -12.2% | -5.33% | > 46 µM | > 9.22 µM | inactive | inactive | –
NC(N)=NNC(=O)C(=O)O | > 11.4 µM | 2.05% | inactive | 4.61% | 2.14% | > 46 µM | > 9.22 µM | inactive | inactive | –
O=C(O)Cc1cccnc1 | > 11.4 µM | 8.81% | inactive | 15.8% | 3.03% | > 46 µM | > 9.22 µM | inactive | inactive | –
O=C(O)c1ccccc1C(=O)Nc1cc2c(cc1Br)-c1ccccc1C2=O | > 11.4 µM | -2.84% | 0.631 µM (active) | 10.3% | -5.27% | > 46 µM | > 9.22 µM | inactive | inactive | –
Oc1cc(CN2COc3ccccc32)c(O)cc1CNC1CCCCC1 | > 11.4 µM | 6.94% | inactive | -5.35% | 0.916% | > 46 µM | > 9.22 µM | inactive | inactive | –
C[N+](C)(C)CCCSc1nc2ccccc2[nH]1 | > 11.4 µM | -2.62% | inactive | -15.2% | -0.948% | > 46 µM | > 9.22 µM | inactive | inactive | –
O=[N+]([O-])c1ccc2ncccc2c1CCc1c([N+](=O)[O-])ccc2ncccc12 | > 11.4 µM | 1.48% | 3.16 µM (active) | 17.8% | 5.88% | > 46 µM | > 9.22 µM | inactive | inactive | –
CC(C)c1ccc(/C=C2\C=C(c3ccc4ccccc4c3)OC2=O)cc1 | > 11.4 µM | -7.05% | – | -17% | 4.97% | > 46 µM | > 9.22 µM | inactive | inactive | -24.7% [at 2.29 µM]
O=C(O)CCC(=O)c1ccc(Cl)cc1 | > 11.4 µM | 11.6% | inactive | -7.55% | 17.9% | > 46 µM | > 9.22 µM | inactive | inactive | –

SMILES | Potency [1] | activity change, negative = inhibition [2] | Potency [3] | activity change, negative = inhibition [4] | activity, negative = inhibition [5] | Potency [6] | Potency [7] | Potency [8] | Potency [9] | activity change, negative = inhibition [3]
Cc1cccc2c1Oc1ccccc1[C@@H]2NC(=O)c1ccc([N+](=O)[O-])cc1 | > 11.4 µM | 0.106% | 1 µM (active) | -2.92% | -4.56% | > 46 µM | > 9.22 µM | inactive | inactive | –
NC[C@H]1O[C@H](n2cnc3c(N)ncnc32)C[C@@H]1O | > 11.4 µM | -8.42% | inactive | 7.55% | 9.05% | > 46 µM | > 9.22 µM | inactive | inactive | –
C[C@@](O)(CNS(=O)(=O)c1ccccc1)c1ccccc1 | > 11.4 µM | 0.078% | inactive | 3.96% | -0.864% | > 46 µM | > 9.22 µM | inactive | inactive | –
NCC(=O)NC1(C(=O)O)CCCC1 (HELM PEPTIDE1{G.[O=C(O)C1(N[*:1])CCCC1]}$$$$V2.0) | > 11.4 µM | 4.89% | inactive | -2.62% | 12.2% | > 46 µM | > 9.22 µM | inactive | inactive | –
O=C(O)CNc1ccc(C(=O)O)cc1 | > 11.4 µM | -2.61% | inactive | 12.8% | 6.8% | > 46 µM | > 9.22 µM | inactive | inactive | –
O=C(O)C12CC3(C(=O)O)CC(C(=O)O)(CC(C(=O)O)(C1)C3=O)C2=O | > 11.4 µM | -2.38% | – | 6.84% | 4.13% | > 46 µM | > 9.22 µM | inactive | inactive | -4.3% [at 2.29 µM]
C[N+](C)(N)Cc1csc(-c2ccc(Cl)cc2)n1 | > 11.4 µM | 8.47% | – | -11.8% | 0.559% | > 46 µM | > 9.22 µM | inactive | inactive | -4.2% [at 2.29 µM]
O=[N+]([O-])c1ccc(NN=C2c3ccccc3Cc3ccccc32)c([N+](=O)[O-])c1 | > 11.4 µM | 26.1% | 0.794 µM (active) | -1.66% | 19.7% | > 46 µM | > 9.22 µM | inactive | inactive | –
N[C@H](C(=O)O)[C@@H](O)c1cnc[nH]1 | > 11.4 µM | 6.1% | inactive | -4.22% | 2.54% | > 46 µM | > 9.22 µM | inactive | inactive | –
CC(=O)O[C@H]1CC[C@@]2(C)[C@@H](CC[C@H]3[C@H]2CC(=O)[C@@]2(C)[C@@H]3C[C@H]3CC(C)=CC(=O)[C@H]32)C1 | > 11.4 µM | 5.01% | – | 22% | -1.11% | > 46 µM | > 9.22 µM | inactive | inactive | -9% [at 2.29 µM]
N=C(N)c1ccc(-c2ccc(-c3ccc(C(=N)N)cc3)o2)cc1 | > 11.4 µM | 7.04% | inactive | 7.72% | 10.3% | > 46 µM | > 9.22 µM | inactive | inactive | –
COc1cccc2c1C(=O)c1c(O)c3c(c(O)c1C2=O)C[C@@](O)(C(=O)CO)C[C@H]3O[C@H]1C[C@@H](N)[C@H](O)[C@@H](C)O1.[W] | > 11.4 µM | 0.391% | inactive | -27.2% | 14.9% | > 46 µM | > 9.22 µM | inactive | inactive | –
Nc1ncnc2c1ncn2CCCCC(=O)O | > 11.4 µM | 10.7% | inactive | 13.9% | -0.241% | > 46 µM | > 9.22 µM | inactive | inactive | –
O=C1CC[C@H](NC(=O)c2ccccc2)C(=O)N1 | > 11.4 µM | 5.12% | inactive | 4.46% | 2.96% | > 46 µM | > 9.22 µM | inactive | inactive | –
c1ccc(CCNc2ccccn2)nc1 | > 11.4 µM | -8.73% | 5.01 µM (active) | 2.35% | -1.9% | > 46 µM | > 9.22 µM | inactive | inactive | –
